Screening results as filed in PubChem BioAssay.
Rows were chosen to be rich in hits. Some 9.4% of all compounds tested hit in one or more screens of this group.
NPC1 prom act: NPC1 promoter activation; Huh7 NPC1 promoter luciferase reporter, 24 h; Potency, µM (series often up to 9.22 µM), without a hit: top-dose activation, hits mostly activators; 2.4% of 320,000 active; further: % of control where 0% means no effect; nearly all actives have a fitted effect of over 60% in size
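NPC1 promoter–luciferase Huh7 cells; 24 h compound; luminescence.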
FLuc modulator: firefly luciferase modulation, counter-screen for miR-21 project; purified FLuc, Km substrates, luminescence inhibition; Potency, µM (titrated, usually from 57.5 µM), without a hit: top-dose activity change, negative = inhibition, usual class: inhibitors; 6.9% of 360,000 active; AID 588342;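 further: plate controls were vehicle for no effect and reference inhibitor for full effect; nearly all actives have a fitted effect of over 55% in size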
Target sequence (P08659 whole entry, looked up): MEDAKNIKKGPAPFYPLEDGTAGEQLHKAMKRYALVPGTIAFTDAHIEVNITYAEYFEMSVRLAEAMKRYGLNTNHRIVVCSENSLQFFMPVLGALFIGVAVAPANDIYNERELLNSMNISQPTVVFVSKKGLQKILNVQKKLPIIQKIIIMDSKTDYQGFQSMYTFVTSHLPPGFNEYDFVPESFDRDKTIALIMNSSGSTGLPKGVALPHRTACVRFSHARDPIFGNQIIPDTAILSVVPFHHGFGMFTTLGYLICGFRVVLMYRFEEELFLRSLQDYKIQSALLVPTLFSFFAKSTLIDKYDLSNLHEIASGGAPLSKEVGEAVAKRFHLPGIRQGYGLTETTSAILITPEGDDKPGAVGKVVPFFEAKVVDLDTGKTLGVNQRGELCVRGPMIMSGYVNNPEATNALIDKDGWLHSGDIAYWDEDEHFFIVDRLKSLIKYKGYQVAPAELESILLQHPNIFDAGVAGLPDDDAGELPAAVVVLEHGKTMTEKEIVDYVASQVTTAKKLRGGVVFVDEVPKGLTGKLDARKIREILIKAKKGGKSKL
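Purified P. pyralis luciferase, 10 nM final, with Km-level 10 uM D-luciferin and 10 uM ATP in 50 mM Tris acetate pH 7.5, 10 mM Mg acetate, 0.01% Tween-20, 0.05% BSA; 6-point qHTS titration about 60 µM downward; luminescence read.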
Rab9 promoter act: activates the Rab9 promoter; Huh7 Rab9 promoter-luciferase reporter, luminescence, 24 h; Potency, µM (doses to about 9.22 µM), without a hit: top-dose activation, negative = inhibition, usual class: activators; 2.8% of 320,000 active; AID 485297; further: % of control where 0% means no effect; nearly all actives have a fitted effect of over 60% in size
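Stable Rab9-luc Huh7, 1500 cells/well, 2 h settle; cmpd in DMSO, 24 h, 37 °C/5% CO2; luciferase reagent 10 min RT; luminescence.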
ELG1 genotoxic: induces genotoxicity in HEK293T cells with luciferase-tagged ELG1. HEK293T ELG1-luciferase reporter, luminescence, 16 h. Potency, µM (highest dose often 46 µM), for inactives: top-dose activity change, positive = activation, usual class: activators. 1.3% of 330,000 active; further: % of control where 0% means no effect; nearly all actives have a fitted effect of over 60% in size
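Reporter readout depends on ELG1 protein level, which increases with genetic stress. After 16 hr compound exposure at 37 °C, luciferase activity was quantified using ONE-Glo.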
ELG1 repair inh: ELG1-dependent DNA repair inhibition; HEK293T ELG1-luciferase reporter, luminescence, 16 h; DNA damage induced by 5-fluorouridine; 2.3% of 330,000 active; Potency, µM (highest dose often 46.1 µM), inactives show top-dose activity change, negative = inhibition, most hits filed as inhibitors; further: on the % scale 0 is the no-effect control and ±100 the full control effect; nearly all actives have a fitted effect of over 55% in size
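5-Fluorouridine DNA damage + compound/DMSO, 2,000 cells/well, 16 h, 37 °C/5% CO2. ONE-Glo, 30 min RT, luminescence. Readout = decrease in reporter signal.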
SMN2 splice enh: increases expression of the SMN2 splice variant. AID 1458. 2.8% of 210,000 active. HEK293 SMN2-luciferase splicing reporter, luminescence, 30-36 h. Potency, µM (series often up to 46.1 µM), without a hit: at the highest dose activity change, positive = activation, actives largely listed as activators; further: % of control where 0% means no effect; nearly all actives have a fitted effect of over 55% in size
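qHTS luciferase splicing reporter: luminescence rises when SMN2 exon 7 is included in transfected HEK293 cells. Compound exposure lasted 30-36 h at 37C, with 4.5 mM final sodium butyrate as control, followed by a ONE-Glo read.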
Starred values were filed as active, the others as inactive; ? = inconclusive; · = no result shown; [ ] = remark or other dose. The call rests on the fitted dose curve; in most records, active means well fitted curve in the direction sought with a large enough effect; inconclusive means small, poorly fitted or top-dose-only effect, or another doubt; inactive means no such curve, though single readings can be large; an effect the other way counts as inactive or inconclusive. Potency means the concentration at half of the fitted maximal effect.

SMILES	NPC1 prom act	FLuc modulator	Rab9 promoter act	ELG1 genotoxic	ELG1 repair inh	SMN2 splice enh
COCCCn1c(-c2ccc(OC)cc2)cc(C(=O)NC2CCCCCCC2)c1C	0.4%	0.0%	-4.2%	-8.3%	23.1µM*	-8.2%
Cc1cc(=O)oc2cc(OCC(=O)N3CCN(Cc4ccccc4)CC3)ccc12	·	·	·	-0.5%	-11.6%	·
Cc1ccc(OCCOc2cccc(C=C3C(=O)NC(=O)NC3=O)c2)c(C)c1	0.0891µM*	7.57µM*	0.126µM*	?	?	·
CC(C)NS(=O)(=O)c1ccc(OCC(=O)N2CCN(Cc3ccc4c(c3)OCO4)CC2)c(Cl)c1	-0.2%	-0.4%	-12.0%	-8.2%	11.6µM*	-43.5%
C=CC(=O)OCC(CO)(COC(=O)C=C)COC(=O)C=C	·	·	·	·	·	-106.9%
COc1ccc(NC(c2ccccc2)P(=O)(Oc2ccccc2)Oc2ccccc2)cc1 (centres undefined)	-1.5%	-9.1%	-3.0%	0.0%	?	-1.3%
[Cl-].[Cl-].[Hg+2]	·	·	·	·	·	-29.4%
CC1Oc2cc3c(-c4c(O)cc(O)c5c(O)c6c(cc45)OC(C)C(C)C6=O)c(O)cc(O)c3c(O)c2C(=O)C1C (centres undefined)	-39.9%	-2.5%	-42.1%	-15.6%	6.51µM*	·
O=C(O)CCC(=O)NCCC1=c2ccccc2=N/C1=C\c1c(O)n(Cc2ccc(F)cc2)c(=S)[nH]c1=O	-4.9%	10.7µM*	-4.0%	5.4%	?	·
O=C(c1cc(-c2ccc(Cl)cc2)n(-c2ccc(Cl)cc2Cl)n1)N1CCOCC1	-1.4%	7.0%	-0.5%	-5.1%	?	-32.5%
O=C1NC(=O)C(=Cc2ccc(OCCOc3ccc([N+](=O)[O-])cc3)cc2)C(=O)N1	-4.9%	?	-2.5%	2.3%	6.7%	-1.7%
O=P(Nc1ccccc1)(Nc1ccccc1)Oc1cccc(Cl)c1	0.0%	2.2%	1.5%	-5.2%	16.4µM*	-3.6%
C=C(C=O)CC1CC(O)[C@]2(C)OC3C[C@@H]4OC5C[C@]6(C)O[C@]7(C)CCC8OC9C[C@]%10(C)OC(/C(C)=C\CO)C(O)CC%10OC9CC(C)C8OC7CC6O[C@]5(C)C/C=C\C4OC3CC2O1 (some centres undefined)	-5.0%	3.4%	-1.7%	-0.4%	19.7%	·
CNc1ccc2oc(C[C@H]3O[C@@]4(CC[C@H]3C)O[C@H]([C@H](C)C(=O)c3ccc[nH]3)[C@H](C)C[C@H]4C)nc2c1C(=O)O	-26.4%[46.1 µM]	0.4%	-41.7%[46.1 µM]	-15.7%	5.8µM*	-106.1%
COc1cc(C(C)=O)ccc1OCc1cc(C(=O)N(C)CCC2CCCCO2)no1 (centres undefined)	2.24µM*	6.75µM*	1.58µM*	?	?	·
NC(=O)c1cn(C2OC(CO)C(O)C2O)c2ncnc(N)c12 (centres undefined)	-33.0%	10.6%	-36.9%	-18.0%	0.103µM*	-107.6%
CN(C)C(=O)Oc1ccc(OC(=O)c2ccccc2)cc1	-3.9%	6.75µM*	-2.2%	?	?	5.1%
O=C(O)C[C@H]1NCc2cc3ccccc3nc21	·	·	·	·	·	-2.8%[9.22 µM]
O=C1NC(=O)C(=Cc2ccc(-c3ccc(S(=O)(=O)N4CCOCC4)cc3)o2)C(=O)N1	-1.5%	?	1.5%	10.5%	?	·
CCCCC(CC)COC(=O)c1ccc(C(=O)OCC(CC)CCCC)c(C(=O)OCC(CC)CCCC)c1 (centres undefined)	·	·	·	·	·	-11.0%
COc1ccc(NC(c2ccccc2F)P(=O)(Oc2ccccc2)Oc2ccccc2)cc1 (centres undefined)	0.5%	-2.4%	-1.5%	-2.5%	18.4µM*	1.6%
ClCC(Cl)CCl	·	·	·	·	·	-0.8%
CN(Cc1ccccc1)C(=O)c1ccc(NC(=O)C2CCN(C(=O)OC(C)(C)C)CC2)cc1	·	·	·	-4.7%	10.3µM*	·
Cc1c(C(=O)Nc2ccccc2)cc(-c2ccccc2)n1CCCN1CCOCC1	-2.6%	-3.6%	-3.3%	-3.5%	-26.1%	·
N#Cc1cc2c(nc1SCC(=O)Nc1cccc(F)c1)C1CCN2CC1	·	-6.9%	·	·	·	6.31µM*
SMILES	NPC1 prom act	FLuc modulator	Rab9 promoter act	ELG1 genotoxic	ELG1 repair inh	SMN2 splice enh
CN(C(=O)Oc1ccc(C(=O)c2ccc(Cl)cc2)cc1)c1ccccc1	-2.3%	-2.1%	-10.1%	-5.1%	-9.5%	-26.5%
Cc1ccc(C(=O)Nc2c(C(=O)Nc3ccc(C)c(C)c3)sc3nc(C)cc(C)c23)cc1	·	10.7µM*	·	·	·	12.6µM*
Nc1ccccc1C(=O)OCC(=O)c1ccc2c(c1)OCCO2	2.82µM*	0.0757µM*	3.16µM*	?	?	-21.7%
CN(C)c1ccc(/C=C/[N+](=O)[O-])cc1	2.2%	?	4.0%	?	?	11.2µM*
COc1cccc(-c2sc3ccccc3c2-c2ccc(OCCN3CCOCC3)cc2)c1	·	·	·	-1.4%	-9.1%	·
O=C(CCl)c1ccccc1	·	·	·	·	·	0.4%
